Assay outcomes (PubChem BioAssay)
Compounds with a hit are over-represented: about 3.4% of the library has one in this group of screens.
MITF primary = human MITF inhibition, primary screen | inhibition, % at 2.6 µM | O75030 | AID 1259374 | hit rate 0.91% among 650,000 | AlphaScreen MITF homodimerization, bead proximity signal; in the data active = inhibition above about 50%
FBW7 activator = activators of human E3 ligase FBW7. Q969H0. AlphaScreen FBW7–phospho-cyclin E peptide binding, activator screen. normalized activity (activation), % at 26.1 µM. hit rate 0.13% among 650,000. AID 1259310; in the data active = normalized activity above about 1.9%;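 also: purified mutant Fbw7 with reduced substrate affinity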
GPR151 ag = activates the human receptor GPR151. activation, % at 11.2 µM. hit rate 1% among 650,000. Q8TDV0. PathHunter beta-arrestin GPR151 cells, luminescence. AID 1508602; in the data active = activation above about 4.9%
Target sequence (Q8TDV0 whole entry, looked up): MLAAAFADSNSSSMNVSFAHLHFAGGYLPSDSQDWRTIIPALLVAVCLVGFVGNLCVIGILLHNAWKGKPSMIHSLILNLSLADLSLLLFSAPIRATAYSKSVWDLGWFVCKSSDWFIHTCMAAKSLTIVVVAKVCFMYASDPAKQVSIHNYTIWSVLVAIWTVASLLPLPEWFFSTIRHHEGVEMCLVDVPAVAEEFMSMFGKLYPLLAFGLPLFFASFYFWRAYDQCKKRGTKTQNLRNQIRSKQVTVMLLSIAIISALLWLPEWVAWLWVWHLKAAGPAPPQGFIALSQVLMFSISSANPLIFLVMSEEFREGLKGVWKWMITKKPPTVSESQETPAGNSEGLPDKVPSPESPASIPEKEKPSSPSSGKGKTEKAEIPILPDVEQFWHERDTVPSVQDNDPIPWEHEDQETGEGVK
TEAD-YAP inh = TEAD-YAP interaction inhibition | HEK-TIYL cells, TEAD-Gal4/YAP UAS-luciferase luminescence | inhibition, % at 9.12 µM | hit rate 1.4% among 640,000; in the data active = inhibition above about 32%
A number is an active result.

What do the screens show for `C=CCc1ccc(OCCNC2CCCC2)c(OC)c1`?
MITF primary: inactive; FBW7 activator: inactive; GPR151 ag: inactive; TEAD-YAP inh: inactive

How did Nc1nc2c(nc(N/N=C/c3ccccc3)n2C2OC(CO)C(O)C2O)c(=O)[nH]1 (stereo unspecified) do in these assays?
MITF primary: inactive; FBW7 activator: inactive; GPR151 ag: inactive; TEAD-YAP inh: inactive

What do the screens show for `CCC(=O)NC(c1ccccc1Cl)c1cc(Cl)c2cccnc2c1O` (stereo unspecified)?
MITF primary: inactive; FBW7 activator: inactive; GPR151 ag: inactive; TEAD-YAP inh: 50

How did O=C(CCl)N(CC1CCCO1)C1CCS(=O)(=O)C1 (stereo unspecified) do in these assays?
MITF primary: inactive; FBW7 activator: inactive; GPR151 ag: inactive; TEAD-YAP inh: inactive

Results for CCOC(=O)c1ccc2c(c1)C1C=CCC1C(c1ccc(F)cc1)N2 (stereo unspecified) ?
MITF primary: inactive; FBW7 activator: inactive; GPR151 ag: inactive; TEAD-YAP inh: inactive

Results for Cc1nc(N)sc1-c1csc(Nc2cccc(C(F)(F)F)c2)n1 ?
MITF primary: 52; FBW7 activator: inactive; GPR151 ag: inactive; TEAD-YAP inh: inactive

How did Cc1nc(SCC(=O)N(C(C)C)C(C)C)c2c(C)c(C)sc2n1 do in these assays?
MITF primary: inactive; FBW7 activator: inactive; GPR151 ag: inactive; TEAD-YAP inh: 51

Results for COc1ccc(Nc2nsc(C(=O)c3ccc(F)cc3)c2N)cc1 ?
MITF primary: inactive; FBW7 activator: inactive; GPR151 ag: inactive; TEAD-YAP inh: 44

How did CC(C)c1cc(C(=O)Nc2cccc(O)c2)no1 do in these assays?
MITF primary: inactive; FBW7 activator: inactive; GPR151 ag: inactive; TEAD-YAP inh: 80.6

How did CCc1ccc(Nc2nc(-c3ccccn3)cs2)cc1 do in these assays?
MITF primary: inactive; FBW7 activator: inactive; GPR151 ag: inactive; TEAD-YAP inh: 40

Results for CCCCC(=O)N/N=C(\C)CC(=O)Nc1cccc(OC)c1 ?
MITF primary: inactive; FBW7 activator: inactive; GPR151 ag: inactive; TEAD-YAP inh: 44

How did Cc1cccc(C)c1OCCn1cncn1 do in these assays?
MITF primary: inactive; FBW7 activator: inactive; GPR151 ag: inactive; TEAD-YAP inh: inactive

What do the screens show for `Cc1cc(C)c2oc(-c3cccc(NC(=O)COc4cc(C)c(Cl)c(C)c4)c3)nc2c1`?
MITF primary: inactive; FBW7 activator: inactive; GPR151 ag: inactive; TEAD-YAP inh: 42

Results for O=C(CSc1nnc2scc(-c3ccccc3)n12)N1CCCCCC1 ?
MITF primary: inactive; FBW7 activator: inactive; GPR151 ag: inactive; TEAD-YAP inh: inactive

How did O=C(O)CCc1ccc(-c2cnc3ccc(NCCCO)nn23)cc1 do in these assays?
MITF primary: inactive; FBW7 activator: inactive; GPR151 ag: inactive; TEAD-YAP inh: inactive

Results for O=C(N/N=C/c1ccc(O)cc1O)c1ccc[n+]([O-])c1 ?
MITF primary: 73; FBW7 activator: inactive; GPR151 ag: inactive; TEAD-YAP inh: inactive

How did O=C(Nc1cccc(Cl)c1Cl)c1cc2nc(-c3ccco3)cc(C(F)(F)F)n2n1 do in these assays?
MITF primary: inactive; FBW7 activator: inactive; GPR151 ag: inactive; TEAD-YAP inh: inactive

What do the screens show for `COc1cccc(NC(=O)c2ccc(C)cc2Cl)c1`?
MITF primary: inactive; FBW7 activator: inactive; GPR151 ag: inactive; TEAD-YAP inh: 67

How did COc1ccc(-c2noc(-c3c(-c4ccccc4Cl)noc3C)n2)cc1 do in these assays?
MITF primary: inactive; FBW7 activator: inactive; GPR151 ag: inactive; TEAD-YAP inh: inactive

Results for CCN(CC)c1ccc(/C=N/Nc2ncnc3nc[nH]c23)cc1 ?
MITF primary: inactive; FBW7 activator: inactive; GPR151 ag: inactive; TEAD-YAP inh: 75.7

Results for CN1C(=O)C(=Cc2ccc(I)o2)C(=O)N(C)C1=S ?
MITF primary: 81; FBW7 activator: inactive; GPR151 ag: inactive; TEAD-YAP inh: inactive

How did COc1cc(Nc2cc(Nc3ccccc3C(N)=O)ccn2)cc(OC)c1OC do in these assays?
MITF primary: inactive; FBW7 activator: inactive; GPR151 ag: inactive; TEAD-YAP inh: inactive

Results for O=C1Nc2ccccc2Oc2cc([N+](=O)[O-])cc(Oc3cccc(Cl)c3Cl)c21 ?
MITF primary: inactive; FBW7 activator: inactive; GPR151 ag: inactive; TEAD-YAP inh: inactive

What do the screens show for `COc1cc(COc2ccc3c(C)cc(=O)oc3c2)cc(OC)c1OC`?
MITF primary: inactive; FBW7 activator: inactive; GPR151 ag: inactive; TEAD-YAP inh: 55.5

What do the screens show for `COc1ccc(C(=O)Nn2c(SCC(=O)c3ccc(Cl)cc3)nc3ccccc3c2=O)cc1`?
MITF primary: inactive; FBW7 activator: inactive; GPR151 ag: inactive; TEAD-YAP inh: 77

How did COc1ccccc1/C=N\N=C(/N)c1ccccn1 do in these assays?
MITF primary: inactive; FBW7 activator: inactive; GPR151 ag: inactive; TEAD-YAP inh: 56

What do the screens show for `c1cn(-c2ccc(Nc3cc(NCCN4CCOCC4)ncn3)cc2)cn1`?
MITF primary: inactive; FBW7 activator: inactive; GPR151 ag: inactive; TEAD-YAP inh: inactive

How did Cc1ccc(C(C)(C)C)c(OCCn2ccnc2)c1 do in these assays?
MITF primary: inactive; FBW7 activator: inactive; GPR151 ag: inactive; TEAD-YAP inh: inactive

How did O=C(Nc1cc(Cl)ccc1Cl)/C(=C/c1cccc([N+](=O)[O-])c1)NC(=O)C1CCCCC1 do in these assays?
MITF primary: inactive; FBW7 activator: inactive; GPR151 ag: inactive; TEAD-YAP inh: inactive

Results for COc1ccc2c(=O)c(-c3ccc(O)cc3)coc2c1 ?
MITF primary: inactive; FBW7 activator: inactive; GPR151 ag: inactive; TEAD-YAP inh: 81

What do the screens show for `CCOC(=O)c1c(N2C(=O)CCC2=O)sc2c1CCC(C)C2` (stereo unspecified)?
MITF primary: inactive; FBW7 activator: inactive; GPR151 ag: inactive; TEAD-YAP inh: inactive

What do the screens show for `Fc1ccccc1N1CCN(C2CCN(Cc3ccccc3)CC2)CC1`?
MITF primary: inactive; FBW7 activator: inactive; GPR151 ag: inactive; TEAD-YAP inh: inactive

Results for COC(=O)c1ccc2c(=O)n(Nc3nc(C)cc(C)n3)c(SCc3cc(C(C)=O)ccc3OC)nc2c1 ?
MITF primary: inactive; FBW7 activator: inactive; GPR151 ag: inactive; TEAD-YAP inh: inactive

How did CC(=O)N1CC(C)Sc2cc(S(=O)(=O)N3CCN(Cc4ccccc4)CC3)ccc21 (stereo unspecified) do in these assays?
MITF primary: inactive; FBW7 activator: inactive; GPR151 ag: inactive; TEAD-YAP inh: 48.7

Results for CCCN(CCC)c1nc(N)ncc1[N+](=O)[O-] ?
MITF primary: inactive; FBW7 activator: inactive; GPR151 ag: inactive; TEAD-YAP inh: 59
